Source: PubChem (several laboratories)
tim23-1 inh: inhibits growth of tim23-1 mutant yeast. S. cerevisiae tim23-1 growth, BacTiter-Glo luminescence, 24 h. 1.3% of 330,000 active. AID 463212. inhibition, % at 20 µM;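 active means growth inhibition of the mutant yeast at or above 50%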;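 further: temperature-sensitive mutant grown at 25 °C; plate controls were DMSO-treated mutant yeast for no effect and medium wells lacking yeast for full effect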
tim10-1 inh: inhibits growth of tim10-1 mutant yeast; S. cerevisiae tim10-1 ts strain growth, BacTiter-Glo, 24 h; 2.2% of 330,000 active; inhibition, % at 20 µM; AID 463190;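 active means inhibition of at least 40%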;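 further: mutant grown at 25 °C; 0% = DMSO wells with yeast and 100% = wells holding no yeast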
Mot1-301 SUMO: SUMOylation pathway inhibition by Mot1-301 growth rescue. S. cerevisiae Mot1-301 growth rescue, ATP luminescence, 38.5C; percent above DMSO median, 100 means doubled. growth rescue, % at 18.8 µM. 1% of 320,000 active;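 active means every valid replicate shows activation above 250% relative to neutral control wells; inactive means the rest, any valid replicate at or below 250%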;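 further: OY570 slx delta 5 strain wells were the positive control but not used for scaling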
TIM10 inh: TIM10 yeast growth inhibition; S. cerevisiae TIM10 strain growth, BacTiter-Glo luminescence, 24 h; inhibition, % at 10 µM; 1.4% of 330,000 active; AID 463195;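 active means inhibition of 40% or more at the single tested concentration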;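 further: wild-type TIM10 isogenic control strain grown at permissive 25 °C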
PfHsp90 set2: reduces growth (ATP signal) of yeast expressing P. falciparum Hsp90; S. cerevisiae expressing PfHsp90, BacTiter-Glo ATP, 48 h; yeast lacking PDR1 and PDR3 efflux regulators; inhibition, % at 9.4 µM; 0.32% of 310,000 active; AID 504621;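 active means every replicate shows inhibition above about 80%, whatever the replicate mean, limit read from the data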;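 further: 0% = DMSO neutral controls and 100% = 20 µM radicicol positive controls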
TIM10 conf: confirmation of TIM10 yeast growth inhibitors. shares compounds with TIM10 inh. S. cerevisiae tim10 strain growth, BacTiter-Glo luminescence, 24 h. inhibition, % at 10 µM. 63% of 4,600 active;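 active means inhibition of yeast growth at or above a set limit in either of two replicates at 10 µM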;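 further: this counterscreen used the strain with wild-type TIM10; 0% = yeast with DMSO and 100% = medium wells lacking yeast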
An asterisk follows results filed as active; nt = no result given. This is a sample that favours compounds with a hit; in the whole collection about 4.4% have one here.

SMILES | tim23-1 inh | tim10-1 inh | Mot1-301 SUMO | TIM10 inh | PfHsp90 set2 | TIM10 conf
COc1ccc2c(c1)C(=NO)c1cc(OC)ccc1-2 | 10 | 38 | 28 | 45* | -6 | 38*
S=C(c1cn(CCOc2ccccc2)c2ccccc12)N1CCCC1 | 28 | 29 | 1 | 50* | 2 | 32*
CC1/C(=N/O)CC(c2ccccc2)N(C)C1c1ccccc1 (stereo unspecified) | 20 | 27 | -70 | 52* | 43 | 55*
Cc1ccnc(NC(=O)c2cccc(OC(F)F)c2)n1 | 9 | -1 | 1 | 4 | 7 | nt
S=c1[nH]nc(-c2ccccc2)n1/N=C/c1cccs1 | 47 | -20 | 9 | 32 | -10 | nt
Cc1cc(O)cc2c1C1CCC3(C)C(=O)CCC3C1C=C2 (stereo unspecified) | nt | nt | nt | nt | -3 | nt
Cc1ccc(/C=N/NC(=O)NN(C)c2ncc(C(F)(F)F)cc2Cl)cc1 | 19 | 29 | -5 | 41* | nt | 45*
CCOc1ccc(NC(=O)c2ccccc2OC)cc1 | 13 | 16 | 4 | 20 | -9 | nt
O=C(CCN1CCOCC1)c1ccc2c(c1)OCCO2 | 12 | 8 | 7 | 13 | 0 | nt
COc1ccc(-c2nn3c(-c4ccco4)nnc3s2)cc1OC | 20 | 39 | -6 | 45* | -6 | -10
CC1=C/C(=N\NC(=S)NCCc2ccccc2)CC(C)(C)C1 | 43 | 33 | 14 | 43* | -1 | 17
CC1CCc2nc(NC(=O)C3CC3)sc2C1 (stereo unspecified) | 40 | 36 | 4 | 17 | -8 | nt
Cc1ccc(Cl)cc1N1CCN(C(=O)c2ccccc2SCC(=O)N2CCCC2)CC1 | 12 | 7 | nt | 1 | -2 | nt
CCc1ccc(C(=O)NNc2ccc(Cl)cc2)cc1 | 31 | 5 | 95 | 53* | -2 | 53*
COc1ccccc1NC(=S)N(Cc1ccco1)Cc1cc2cc(C)c(C)cc2[nH]c1=O | 8 | 5 | 4 | 19 | 6 | nt
Cc1ccc(OCCNC(=O)c2cccc(S(=O)(=O)NCc3ccccc3)c2)cc1 | 7 | 9 | nt | 59* | nt | -4
COc1cc(/C=N/NS(=O)(=O)c2ccc(C)cc2)ccc1OCc1ccc(C(=O)O)cc1 | 8 | -5 | -3 | -7 | -2 | nt
COc1cc2c(cc1OC)CN(C(=O)c1ccc([N+](=O)[O-])o1)CC2 | 31 | 35 | -1 | 68* | 27 | 75*
O=c1[nH]c(C2CCCN(S(=O)(=O)c3ccccc3F)C2)nc2c1nnn2Cc1ccccc1Cl (stereo unspecified) | 2 | 5 | 1 | 8 | 31 | nt
COc1ccc(C(=O)N/C=C/n2cnc3cc(C(F)(F)F)ccc32)cc1 | 4 | 10 | 258 | -15 | -12 | nt
CC(C)C(NC(=O)c1c(F)cccc1F)C(=O)N1CCN(c2ccccc2F)CC1 (stereo unspecified) | 17 | 21 | 1 | -1 | -7 | nt
Cc1cc(NCCCn2ccnc2)n2nc(-c3ccc(Cl)cc3)cc2n1 | 24 | 23 | 21 | 13 | -35 | nt
COc1ccc(CCNC(=O)CN(Cc2ccc(Cl)cc2)S(C)(=O)=O)cc1 | 25 | 10 | 20 | -9 | 9 | nt
COc1ccccc1N1CCN(C(=O)c2ccc([N+](=O)[O-])s2)CC1 | 35 | 25 | 265 | 43* | -3 | -13
CCCC(=O)NC(c1ccco1)c1cc([N+](=O)[O-])c2cccnc2c1O (stereo unspecified) | -10 | -5 | 0 | 2 | -76 | nt
SMILES | tim23-1 inh | tim10-1 inh | Mot1-301 SUMO | TIM10 inh | PfHsp90 set2 | TIM10 conf
O=C(Nc1nccs1)c1ccc(F)c(S(=O)(=O)N2CCOCC2)c1 | 2 | -1 | -14 | 3 | 5 | nt
O=C(/C=C/c1cccs1)N1CCOCC1 | -3 | -9 | 289 | -2 | 13 | nt
CSc1nc(-c2ccccc2)nn1C(=O)c1ccc(C)cc1 | 41 | 29 | 13 | 42* | 3 | 42*
N#C/C(=C/c1cccs1)c1nc2ccccc2[nH]1 | 34 | -5 | 8 | 50* | 31 | -35
CC(OC(=O)c1c[nH]c2ccccc12)C(=O)N1CCCC1 (stereo unspecified) | -3 | -5 | 47 | -8 | -19 | nt
COc1cc(OC)cc(C(=O)NC(=S)NCCc2ccccc2)c1 | 48 | 22 | 13 | 44* | -21 | 18
Cc1sc2ncnc(SCC(=O)NC(=O)NCc3ccco3)c2c1C | -24 | -8 | 7 | 50* | -5 | 0
COc1nnc(-c2ccc(N3CCOCC3)c(NC(=O)c3ccccc3)c2)c2ccccc12 | 42 | 28 | 12 | 40* | 31 | 24
CCCCCCCC[n+]1cccc(C(=O)N(CC)CC)c1 | 19 | -4 | 17 | -3 | -10 | nt
O=C(COC(=O)c1cc(Br)ccc1O)c1ccc(F)cc1 | 7 | -7 | -4 | -13 | 18 | nt
Cc1cccc(C(=O)Oc2ccc(/C=N/NC(=O)Cc3ccc([N+](=O)[O-])cc3)cc2)c1 | -8 | -2 | 16 | -12 | -5 | nt
CCN(CC)c1ccc(-n2c(C)c(C(C)=O)c(C(C)=O)c2C)cc1 | 41 | 37 | 13 | 44* | nt | 19
Cc1ccc(C(=O)NCCOC23CC4CC(CC(C4)C2)C3)cc1 | 45 | 33 | 2 | 33 | -2 | nt
OCC(Cc1ccccc1)Nc1c2ccccc2nc2ccccc12 (stereo unspecified) | 27 | 14 | -9 | 56* | -5 | -7
OC(CNCc1ccco1)Cn1c2ccc(Br)cc2c2cc(Br)ccc21 (stereo unspecified) | 21 | 8 | -73 | 46* | 44 | 65*
COc1cc([N+](=O)[O-])cc(/C=N/NC(=O)CSc2nnc(-c3ccccc3)n2C)c1O | -4 | 1 | 77 | 13 | nt | nt
CC(OC(=O)c1cccc(S(=O)(=O)N2CCOCC2)c1)C(=O)NC1CCCCC1C (stereo unspecified) | 5 | 9 | 4 | 1 | -16 | nt
O=C(Nc1scc(-c2ccccc2)c1C(=O)O)c1ccccc1Cl | 17 | 8 | 3 | -13 | 34 | nt
Cc1ccc2cc(/C=N/NC(=O)c3ccc(F)cc3)c(Cl)nc2c1 | -7 | -1 | 8 | -5 | nt | nt
Cc1noc(C)c1COc1ccc(C(=O)OCc2nnc(-c3ccc(Cl)cc3)o2)cc1 | 10 | 32 | 294 | 43* | -77 | 37*
NC(=O)C1CCN(C(=O)C2(NC(=O)Nc3cccc(F)c3)CCCCC2)CC1 | 3 | -12 | 168 | 8 | -2 | nt
Cc1cc(NC(=O)CCCS(=O)(=O)c2nc(-c3cccs3)cc(C(F)(F)F)n2)no1 | 4 | 39 | nt | 49* | 21 | 37*
